Results filed as inconclusive are left out. Active and inactive are the calls of the source. Unless noted, calls come from the whole dose curve; as a rule, active = well fitted curve in the direction sought with a large enough effect in the repeat runs; inconclusive = weak or mixed curves; inactive = no such curve, though single readings can be large; an effect the other way counts as inactive or inconclusive.
Columns and labels:
[1] = qHTS assay to identify aromatase inhibitors - cell viability counter screen (AID 743084);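 note: cells stimulated with testosterone during compound exposure; nearly all actives have a fitted effect of over 55% in size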
[2] = qHTS assay to identify small molecule that activate the aryl hydrocarbon receptor (AhR) signaling pathway - cell viability counter screen (AID 743086);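 note: HepG2 liver cells carrying the AhR DRE luciferase reporter; series mostly up to about 70 µM; nearly all actives have a fitted effect of over 45% in size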
In short: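 HepG2-AhR-luc (HG2L7.5c1) cells, 4000/well, treated 24 h at 37 C with compound; viability measured as CellTiter-Fluor fluorescence after 30 min in the same wells as the luciferase read.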

[3] = target: Peroxisome proliferator-activated receptor gamma (Homo sapiens) (UniProt P37231); test: qHTS assay to identify small molecule agonists of the peroxisome proliferator-activated receptor gamma (PPARg) signaling pathway (AID 743094; active = well fitted activation curve with a large enough effect in the signal ratio in the repeat runs, not every such curve was filed as active; the % refers to the signal ratio)
Chain of Peroxisome proliferator-activated receptor gamma (Homo sapiens) (P37231 whole entry, looked up): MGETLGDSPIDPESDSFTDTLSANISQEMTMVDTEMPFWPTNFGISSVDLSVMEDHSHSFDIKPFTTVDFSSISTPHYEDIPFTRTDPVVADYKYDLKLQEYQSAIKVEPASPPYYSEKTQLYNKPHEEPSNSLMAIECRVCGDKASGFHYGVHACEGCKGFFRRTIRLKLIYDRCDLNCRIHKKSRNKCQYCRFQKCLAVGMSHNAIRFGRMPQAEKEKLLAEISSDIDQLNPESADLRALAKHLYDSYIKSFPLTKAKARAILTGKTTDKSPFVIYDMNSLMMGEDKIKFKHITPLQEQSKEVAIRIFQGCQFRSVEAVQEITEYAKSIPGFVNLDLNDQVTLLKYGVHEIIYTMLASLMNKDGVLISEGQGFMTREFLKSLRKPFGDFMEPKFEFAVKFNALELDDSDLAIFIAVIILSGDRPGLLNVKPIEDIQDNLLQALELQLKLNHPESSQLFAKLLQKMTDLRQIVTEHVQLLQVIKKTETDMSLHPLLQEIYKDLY
In short: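 Following 5 h plating at 37C, PPARg-bla HEK293H cells receive compound or DMSO for 17 h; fluorescence intensity is recorded after LiveBLAzer B/G loading for 1 h at room temperature.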

[4] = target: Peroxisome proliferator-activated receptor gamma (Homo sapiens) (UniProt P37231); test: qHTS assay to identify small molecule antagonists of the peroxisome proliferator-activated receptor gamma (PPARg) signaling pathway (AID 743191; calls by dose curve; note: nearly all actives have a fitted effect of over 30% in size; note: potency is the fitted concentration of half-maximal effect; for ratio activity, negative = inhibition: series mostly up to about 63 µM)
In short: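 GeneBLAzer PPARg UAS-bla HEK293H cells, 5 h post-plating, exposed to compounds 17 h at 37C. LiveBLAzer B/G FRET substrate added for 1 h at room temperature; beta-lactamase reporter read by fluorescence intensity.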

[5] = qHTS assay for small molecule agonists of the antioxidant response element (ARE) signaling pathway (AID 743202; active = well fitted activation curve with a large enough effect in the signal ratio in the repeat runs, not every such curve was filed as active; the % refers to the signal ratio; note: potency is the fitted concentration of half-maximal effect)
In short: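 ARE-bla HepG2 cells (beta-lactamase reporter under the antioxidant response element), plated 5 hours, then exposed to compounds 16 hours at 37 C. LiveBLAzer B/G FRET substrate added for 2 hours at room temperature; fluorescence intensity read.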

[6] = qHTS assay for small molecule agonists of the antioxidant response element (ARE) signaling pathway - cell viability counter screen (AID 743203; calls by dose curve; note: nearly all actives have a fitted effect of over 55% in size)
In short: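 Compounds in DMSO were pinned onto ARE-bla HepG2 cells plated 5 hrs earlier at 2,000 cells/well. Sixteen hours later at 37C/5% CO2, CellTiter-Glo was added and luminescence measured after 30 min at room temperature.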

[7] = qHTS assay for small molecule activators of the heat shock response signaling pathway - cell viability counter screen (AID 743209); note: nearly all actives have a fitted effect of over 50% in size
In short: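 Counter screen for cytotoxicity in HeLa HSE-bla reporter cells. Treatment was 5 h at 37 C; viability was detected by luminescent ATP assay (CellTiter-Glo) in the same wells as the beta-lactamase read.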

[8] = qHTS assay for small molecule activators of the heat shock response signaling pathway (AID 743210; active = well fitted activation curve with a large enough effect in the signal ratio in the repeat runs, with a control signal flat, not every such curve was filed as active; the % refers to the signal ratio; note: series mostly up to about 63 µM)
In short: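 HSE-bla HeLa cells (beta-lactamase reporter under heat shock response elements), plated overnight, then exposed to compounds 5 h at 37 C; LiveBLAzer B/G FRET substrate added, 2.5 h at room temperature, fluorescence intensity read.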

[9] = qHTS assay to identify small molecule agonists of the peroxisome proliferator-activated receptor delta (PPARd) signaling pathway - cell viability counter screen (AID 743211); note: nearly all actives have a fitted effect of over 55% in size
In short: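 Viability of GeneBLAzer PPARd UAS-bla HEK293H cells was assessed after 17 h compound incubation at 37C, using CellTiter-Glo reagent added after the reporter read and luminescence recorded 30 min later.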

[10] = target: Peroxisome proliferator-activated receptor delta (Homo sapiens) (UniProt Q03181); test: qHTS assay to identify small molecule agonists of the peroxisome proliferator-activated receptor delta (PPARd) signaling pathway (AID 743212; calls by dose curve)
Chain of Peroxisome proliferator-activated receptor delta (Homo sapiens) (Q03181 whole entry, looked up): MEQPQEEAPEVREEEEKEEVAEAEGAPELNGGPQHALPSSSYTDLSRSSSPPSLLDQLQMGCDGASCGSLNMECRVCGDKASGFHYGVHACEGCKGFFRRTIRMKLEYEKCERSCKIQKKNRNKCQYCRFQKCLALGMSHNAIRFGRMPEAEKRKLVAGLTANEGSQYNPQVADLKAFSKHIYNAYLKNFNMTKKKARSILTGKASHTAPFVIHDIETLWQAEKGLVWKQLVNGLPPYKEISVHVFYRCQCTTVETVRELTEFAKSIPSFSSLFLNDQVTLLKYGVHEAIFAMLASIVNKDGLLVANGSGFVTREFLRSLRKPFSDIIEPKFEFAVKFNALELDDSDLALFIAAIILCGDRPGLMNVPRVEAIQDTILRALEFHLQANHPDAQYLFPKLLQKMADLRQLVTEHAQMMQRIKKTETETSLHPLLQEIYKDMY
In short: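 GeneBLAzer UAS-bla HEK293H cells carrying a PPARδ construct were exposed to compounds at 37 °C. Beta-lactamase activity was read by FRET fluorescence after 2 h at room temperature with LiveBLAzer B/G substrate.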

[11] = qHTS assay to identify small molecule antagonists of the peroxisome proliferator-activated receptor delta (PPARd) signaling pathway - cell viability counter screen (AID 743213); note: nearly all actives have a fitted effect of over 50% in size
In short: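 Cytotoxicity counter screen: CellTiter-Glo luminescence read 30 min after addition, in the same wells as the reporter assay. There, PPARd UAS-bla HEK293H cells (3000/well) were treated 17 h at 37 C with compound and 300 nM L165041.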

[12] = target: Peroxisome proliferator-activated receptor delta (Homo sapiens) (UniProt Q03181); test: qHTS assay to identify small molecule antagonists of the peroxisome proliferator-activated receptor delta (PPARd) signaling pathway (AID 743215; active = well fitted inhibition curve with a large enough effect in the signal ratio in the repeat runs, not every such curve was filed as active; the % refers to the signal ratio;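 note: cells stimulated with agonist L165041 at 300 nM final during compound exposure; series mostly up to about 62 µM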)
In short: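 With L165041 present at 300 nM final, compounds were incubated 17 h at 37 C on PPARd UAS-bla HEK293H cells. A FRET-based beta-lactamase substrate was then applied for 2 h at room temperature and fluorescence intensity recorded.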

[13] = qHTS assay to identify small molecule agonists of the farnesoid-X-receptor (FXR) signaling pathway - cell viability counter screen (AID 743218); note: nearly all actives have a fitted effect of over 45% in size
In short: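 After 16 h at 37 C with test compounds, FXR-bla HEK 293T cells were given LiveBLAzer B/G substrate for 2 h at RT and then CellTiter-Glo; luminescence was taken after 30 min.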

[14] = qHTS assay to identify small molecule antagonists of the farnesoid-X-receptor (FXR) signaling pathway - cell viability counter screen (AID 743221; active = well fitted cell-killing curve with a large enough effect in the repeat runs, not every such curve was filed as active; note: nearly all actives have a fitted effect of over 50% in size)
In short: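 Quantitative HTS of the Tox21 10K library run in parallel with the beta-lactamase reporter read. HEK 293T cells carrying a UAS-driven bla reporter got compound and 50 uM CDCA (final) for 16 h; ATP-based luminescence followed.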

[15] = target: Vitamin D3 receptor (Homo sapiens) (UniProt P11473); test: qHTS assay to identify small molecule agonists of the vitamin D receptor (VDR) signaling pathway (AID 743222; calls by dose curve)
Chain of Vitamin D3 receptor (Homo sapiens) (P11473 whole entry, looked up): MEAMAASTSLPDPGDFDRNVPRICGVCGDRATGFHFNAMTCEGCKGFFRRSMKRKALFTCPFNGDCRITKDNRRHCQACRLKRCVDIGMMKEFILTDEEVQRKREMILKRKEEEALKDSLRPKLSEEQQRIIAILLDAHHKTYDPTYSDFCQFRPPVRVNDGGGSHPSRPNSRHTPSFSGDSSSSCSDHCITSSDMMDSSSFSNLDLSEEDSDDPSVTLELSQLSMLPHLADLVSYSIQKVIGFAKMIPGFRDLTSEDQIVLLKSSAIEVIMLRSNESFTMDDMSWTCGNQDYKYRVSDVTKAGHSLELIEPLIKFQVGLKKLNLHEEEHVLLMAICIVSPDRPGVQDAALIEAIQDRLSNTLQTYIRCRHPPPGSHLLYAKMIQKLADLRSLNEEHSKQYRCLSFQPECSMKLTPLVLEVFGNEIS
In short: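 VDR-bla cells were seeded, left 4 h, treated with compounds in DMSO for 16 h, incubated 2 h at RT with B/G FRET substrate, and read for fluorescence.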

[16] = target: Vitamin D3 receptor (Homo sapiens) (UniProt P11473); test: qHTS assay to identify small molecule antagonists of the vitamin D receptor (VDR) signaling pathway (AID 743223; active = well fitted inhibition curve with a large enough effect in the signal ratio in the repeat runs, not every such curve was filed as active; the % refers to the signal ratio)
In short: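 Fluorescence from LiveBLAzer B/G FRET substrate, read after 2 h at room temperature, reflects beta-lactamase reporter activity in VDR-bla cells treated 16 h at 37C with compounds and agonist 1alpha,25-dihydroxyvitamin D3 (3 nM final).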

[17] = qHTS assay to identify small molecule antagonists of the peroxisome proliferator-activated receptor gamma (PPARg) signaling pathway - cell viability counter screen (AID 743194); note: nearly all actives have a fitted effect of over 55% in size
In short: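 Cytotoxicity counter screen in PPARg-bla HEK293H cells, same wells as reporter assay. Compounds plus 50 nM rosiglitazone (final) for 17 h at 37 C, then viability read by CellTiter-Glo luminescence.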

[18] = target: Bile acid receptor (Homo sapiens) (UniProt Q96RI1); test: qHTS assay to identify small molecule antagonists of the farnesoid-X-receptor (FXR) signaling pathway (AID 743217; active = well fitted inhibition curve with a large enough effect in the signal ratio in the repeat runs, not every such curve was filed as active; the % refers to the signal ratio)
Chain of Bile acid receptor (Homo sapiens) (Q96RI1 whole entry, looked up): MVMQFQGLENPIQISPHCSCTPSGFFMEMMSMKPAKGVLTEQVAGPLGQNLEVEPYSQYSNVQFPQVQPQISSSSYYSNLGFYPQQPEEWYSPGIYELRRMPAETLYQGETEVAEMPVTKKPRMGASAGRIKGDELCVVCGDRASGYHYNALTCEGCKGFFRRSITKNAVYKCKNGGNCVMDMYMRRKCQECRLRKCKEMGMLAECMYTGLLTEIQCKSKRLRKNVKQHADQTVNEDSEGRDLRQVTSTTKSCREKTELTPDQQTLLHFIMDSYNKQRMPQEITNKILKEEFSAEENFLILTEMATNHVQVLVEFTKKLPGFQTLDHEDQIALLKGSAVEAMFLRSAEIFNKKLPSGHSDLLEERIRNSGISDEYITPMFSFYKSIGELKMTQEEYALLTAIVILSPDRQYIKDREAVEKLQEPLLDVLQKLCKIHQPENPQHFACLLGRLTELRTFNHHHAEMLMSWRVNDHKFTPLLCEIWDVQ
In short: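 In this cell-based antagonist screen, inhibition of CDCA-driven (50 uM final) UAS-beta-lactamase expression in HEK 293T cells was measured by FRET fluorescence following 16 h compound exposure at 37 °C.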

[19] = target: Bile acid receptor (Homo sapiens) (UniProt Q96RI1); test: qHTS assay to identify small molecule agonists of the farnesoid-X-receptor (FXR) signaling pathway (AID 743220; active = well fitted activation curve with a large enough effect in the signal ratio in the repeat runs, not every such curve was filed as active; the % refers to the signal ratio)
In short: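 Beta-lactamase reporter under UAS control in GeneBLAzer FXR HEK 293T cells (5000/well) measured with LiveBLAzer FRET substrate after 2 h at room temperature. Compound exposure lasted 16 h at 37C.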

[20] = target: Aryl hydrocarbon receptor (Homo sapiens) (UniProt P35869); test: qHTS assay to identify small molecule that activate the aryl hydrocarbon receptor (AhR) signaling pathway (AID 743085);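 note: HG2L7.5c1 human HepG2 liver cells with stably integrated DRE-driven firefly reporter; series mostly up to about 70 µM; nearly all actives have a fitted effect of over 15% in size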
Chain of Aryl hydrocarbon receptor (Homo sapiens) (P35869 whole entry, looked up): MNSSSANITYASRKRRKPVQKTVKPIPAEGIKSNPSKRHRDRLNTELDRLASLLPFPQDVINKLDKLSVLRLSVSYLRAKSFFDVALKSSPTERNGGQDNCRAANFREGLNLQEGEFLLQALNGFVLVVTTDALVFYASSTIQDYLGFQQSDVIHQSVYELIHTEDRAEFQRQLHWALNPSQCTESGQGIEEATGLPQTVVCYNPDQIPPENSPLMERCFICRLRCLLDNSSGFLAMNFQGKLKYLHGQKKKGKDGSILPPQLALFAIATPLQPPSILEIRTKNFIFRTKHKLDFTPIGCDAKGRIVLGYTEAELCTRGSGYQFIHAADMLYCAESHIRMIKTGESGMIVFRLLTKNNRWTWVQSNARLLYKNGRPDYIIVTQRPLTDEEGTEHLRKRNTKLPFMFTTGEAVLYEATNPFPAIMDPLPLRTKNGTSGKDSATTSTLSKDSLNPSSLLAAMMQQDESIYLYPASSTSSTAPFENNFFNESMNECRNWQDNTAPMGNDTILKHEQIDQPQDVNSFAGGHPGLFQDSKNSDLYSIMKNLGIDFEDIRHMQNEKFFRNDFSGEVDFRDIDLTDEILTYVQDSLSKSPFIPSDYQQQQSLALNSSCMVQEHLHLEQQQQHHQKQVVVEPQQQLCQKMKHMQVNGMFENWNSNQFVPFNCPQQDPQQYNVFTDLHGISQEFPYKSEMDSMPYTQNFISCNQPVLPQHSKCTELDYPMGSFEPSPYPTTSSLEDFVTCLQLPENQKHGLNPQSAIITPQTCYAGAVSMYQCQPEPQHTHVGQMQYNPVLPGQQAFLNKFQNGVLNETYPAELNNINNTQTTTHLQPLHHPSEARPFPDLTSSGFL
In short: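 Steps: seed HepG2-AhR-luc cells; allow 5 h at 37C; pin-transfer test compound or vehicle; incubate 24 h at 37C; add viability dye (30 min, 37C) and read fluorescence; add luciferase substrate (30 min, RT) and read luminescence.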
% is set by controls: 0 for no effect and ±100 for the full control effect.

COc1cc2c(cc1OC)[C@@H]1CC(=O)[C@@H](CC(C)C)CN1CC2
inactive: Potency [1] | Potency [2] | outcome [3] | Potency [4] | Potency [5] | outcome [6] | outcome [7] | outcome [8] | outcome [9] | outcome [10] | outcome [11] | outcome [12] | Potency [13] | outcome [14] | outcome [15] | outcome [16]

CCO[Si](CCCS)(OCC)OCC
inactive: Potency [1] | Potency [2] | outcome [3] | outcome [17] | Potency [5] | outcome [6] | outcome [7] | outcome [8] | outcome [9] | outcome [11] | Potency [13] | outcome [14]

COCCOCCOCCOCCO
inactive: Potency [1] | Potency [2] | outcome [3] | outcome [17] | Potency [5] | outcome [6] | outcome [7] | outcome [8] | outcome [9] | outcome [10] | outcome [11] | outcome [12] | Potency [18] | Potency [13] | Potency [19] | outcome [14]

CCCC/C=C/C=C\C=O
inactive: Potency [1] | Potency [2] | outcome [3] | outcome [17] | outcome [7] | outcome [9] | outcome [10] | outcome [11] | outcome [12] | Potency [13] | Potency [19] | outcome [15] | outcome [16]

CC(C)OC(=O)CCCCC(=O)OC(C)C
active: Potency [5] 30.7 µM
inactive: Potency [1] | Potency [2] | outcome [3] | outcome [7] | outcome [8] | outcome [9] | outcome [11] | Potency [13] | Potency [19] | outcome [14] | outcome [15] | outcome [16]

O=C1c2ccccc2C(=O)N1CCl
inactive: Potency [1] | Potency [2] | outcome [3] | Potency [4] | Potency [5] | outcome [6] | outcome [7] | outcome [8] | outcome [9] | outcome [10] | outcome [11] | outcome [12] | Potency [18] | Potency [13] | Potency [19] | outcome [15]

CC1(CO)CN(c2ccccc2)NC1=O (stereo unspecified)
inactive: Potency [1] | Potency [2] | outcome [17] | outcome [6] | outcome [7] | outcome [8] | outcome [9] | outcome [11] | outcome [12] | outcome [15] | outcome [16]

O=S(=O)(O)CCN1CCN(CCO)CC1
inactive: Potency [1] | Potency [2] | outcome [3] | Potency [4] | outcome [17] | outcome [6] | outcome [7] | outcome [8] | outcome [9] | outcome [11] | Potency [18] | Potency [13] | Potency [19] | outcome [15] | outcome [16]

O=C(O)C(=O)Cc1ccccc1
inactive: Potency [1] | Potency [2] | Potency [4] | outcome [6] | outcome [7] | outcome [8] | outcome [9] | outcome [11] | outcome [12] | Potency [13] | outcome [14] | outcome [15] | outcome [16]
active: Potency [5] 27.3 µM

CC(S)C(=O)NCC(=O)O (stereo unspecified)
inactive: Potency [1] | Potency [2] | outcome [3] | Potency [4] | Potency [5] | outcome [6] | outcome [7] | outcome [8] | outcome [9] | outcome [11] | Potency [13] | outcome [14] | outcome [15] | outcome [16]

N[C@@H](COP(=O)(O)O)C(=O)O
inactive: Potency [1] | Potency [2] | outcome [3] | Potency [4] | Potency [5] | outcome [6] | outcome [7] | outcome [9] | outcome [10] | outcome [11] | outcome [12] | Potency [18] | Potency [13] | Potency [19] | outcome [14] | outcome [15]

CC(C)CC(=O)O
inactive: Potency [1] | Potency [2] | outcome [3] | outcome [17] | outcome [6] | outcome [7] | outcome [8] | outcome [9] | outcome [12] | Potency [13] | outcome [14] | outcome [15] | outcome [16]

CC(C)NCC(O)COc1cccc2[nH]ccc12 (stereo unspecified)
inactive: Potency [1] | Potency [2] | outcome [3] | outcome [17] | Potency [5] | outcome [6] | outcome [7] | outcome [8] | outcome [10] | outcome [11] | outcome [12] | Potency [13] | outcome [14] | outcome [16]

COC(=O)[C@@H]1[C@H]2C[C@H]3c4[nH]c5ccccc5c4CCN3C[C@@H]2CC[C@@H]1O
inactive: Potency [1] | Potency [2] | outcome [3] | outcome [17] | Potency [5] | outcome [6] | outcome [7] | outcome [8] | outcome [9] | outcome [11] | Potency [13] | outcome [15] | outcome [16]

O=C(OCC(O)CO)c1ccccc1Nc1ccnc2c(C(F)(F)F)cccc12 (stereo unspecified)
inactive: outcome [6] | outcome [7] | outcome [8] | outcome [9] | outcome [11] | Potency [13] | Potency [19] | outcome [14] | outcome [15] | outcome [16]
active: Potency [4] 16.8 µM | Potency [5] 26.6 µM

COCCc1ccc(OCC2CO2)cc1 (stereo unspecified)
inactive: outcome [7] | outcome [8] | outcome [9] | outcome [10] | outcome [11] | outcome [12] | Potency [13] | outcome [14] | outcome [15] | outcome [16]

COC(=O)C1CC(=O)C(C(=O)OC)CC1=O (stereo unspecified)
inactive: activation [20] 0.473% [at 8.47 µM] | viability change, negative = cytotoxic [2] 14.4% [at 8.47 µM] | activation [3] -2.09% [at 7.08 µM] | ratio activity, negative = inhibition [4] 0.96% [at 5.95 µM] | activity change, negative = cytotoxicity [17] 17.9% [at 5.95 µM] | activation [5] -4.53% [at 8.36 µM] | activity change, negative = cytotoxicity [7] 12.2% [at 5.95 µM] | activity change, negative = cytotoxicity [9] -4.27% [at 5.95 µM] | activation [10] 3.55% [at 5.95 µM] | viability change, negative = cytotoxic [11] -19.8% [at 6.26 µM] | ratio activity, negative = inhibition [12] -19.7% [at 6.26 µM] | viability change, negative = cytotoxic [13] 25% [at 5.95 µM] | activity change, negative = cytotoxicity [14] -3.4% [at 5.95 µM] | activity change, negative = inhibition [16] 0.852% [at 6.95 µM]

C=C(C)C(=O)OCc1ccccc1
inactive: Potency [20] | Potency [2] | outcome [3] | Potency [4] | outcome [6] | outcome [7] | outcome [10] | outcome [11] | Potency [18] | Potency [13] | Potency [19] | outcome [14] | outcome [15] | outcome [16]

CC(C)=CCOC(=O)c1ccccc1
inactive: Potency [2] | outcome [6] | outcome [7] | outcome [8] | outcome [9] | outcome [10] | outcome [11] | outcome [12] | Potency [13] | outcome [14]
